High-throughput results as filed in PubChem BioAssay.
PAFAH2 FP inh = PAFAH2 (human) inhibition | recombinant PAFAH2, FP-rhodamine activity probe, fluorescence polarization | inhibition, % at 3.39 µM | 340,000 compounds, 0.99% hits | Q99487;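 active means inhibition above the mean over all tested compounds plus 3 SD, cut at about 30% in these data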;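 further: inhibitors block probe labeling of enzyme so polarization drops; 0% = enzyme with DMSO and 100% = wells lacking PAFAH2 protein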
ATG4B inhibitor = blocks human ATG4B protease cleavage of LC3 substrate. Q9Y4P1. ATG4B cleavage of LC3-PLA2, NBD-HPC fluorescence, 1 h. inhibition, % at 8.33 µM. 340,000 compounds, 0.51% hits; in the data active means inhibition above about 40%
PAFAH1B2 inh = PAFAH1B2 (human) inhibition | P68402 | recombinant PAFAH1B2, FP-rhodamine activity probe, fluorescence polarization | inhibition, % at 3.39 µM | 340,000 compounds, 1.2% hits | AID 492953;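 active means inhibition above the mean of all tested compounds plus 3 SD, cut at about 24% in these data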;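 further: 0% = enzyme with DMSO and 100% = wells lacking PAFAH1B2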
Target sequence (P68402 whole entry, looked up): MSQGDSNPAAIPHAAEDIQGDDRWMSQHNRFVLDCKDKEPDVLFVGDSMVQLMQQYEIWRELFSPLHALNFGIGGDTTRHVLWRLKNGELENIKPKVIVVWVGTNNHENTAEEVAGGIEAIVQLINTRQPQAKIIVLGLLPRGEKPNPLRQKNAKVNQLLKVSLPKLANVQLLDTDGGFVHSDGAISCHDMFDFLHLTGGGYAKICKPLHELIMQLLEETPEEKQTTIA
PAFAH1B3 inh = blocks human PAF acetylhydrolase 1B catalytic subunit 3. recombinant PAFAH1B3, FP-rhodamine probe, fluorescence polarization. 340,000 compounds, 0.28% hits. inhibition, % at 3.39 µM;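 active means inhibition above the screen-wide average of all tested compounds plus 3 SD, cut at about 25% in these data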;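 further: 0% = enzyme with DMSO only and 100% = wells lacking PAFAH1B3 protein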
DAGLB inhibitor = blocks human DAGLB lipase activity | Q8NCG7 | HEK293T DAGLB membrane lysate, EnzChek fluorogenic substrate | inhibition, % at 5.17 µM | 340,000 compounds, 0.059% hits; in the data active means inhibition above about 34%;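 further: 0% = enzyme with vehicle and 100% = wells lacking enzyme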
pPAFAH inh = inhibitors of human plasma PAF acetylhydrolase (pPAFAH) | Q13093 | recombinant pPAFAH, FP-rhodamine probe fluorescence polarization | inhibition, % at 3.39 µM | 330,000 compounds, 1.5% hits | AID 463082;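 active means inhibition above the mean inhibition across the screen plus 3 SD, cut at about 25% in these data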;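 further: inhibitors block binding of the rhodamine activity-based probe so polarization drops; 0% = enzyme with DMSO and 100% = wells lacking pPAFAH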
PAFAH2 FP conf = PAFAH2 (human) inhibition, confirmed; shares compounds with PAFAH2 FP inh; recombinant PAFAH2, FP-rhodamine activity probe, fluorescence polarization; inhibition, % at 3.39 µM; 2,300 compounds, 65% hits; AID 493030;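 active means mean inhibition over three repeats above a set limit taken from the earlier primary screen, cut at about 30% in these data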;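 further: inhibitor blocks binding of rhodamine activity probe so polarization falls; 0% = enzyme with DMSO and 100% = wells lacking PAFAH2 protein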
Starred values were filed as active, the others as inactive; · = not tested or not shown. Shown are actives, neighbours in structure and some others; about 3% of the full set was active somewhere.

SMILES	PAFAH2 FP inh	ATG4B inhibitor	PAFAH1B2 inh	PAFAH1B3 inh	DAGLB inhibitor	pPAFAH inh	PAFAH2 FP conf
Cc1ccc(C(=O)Oc2ccc(Br)cc2C(=S)N2CCOCC2)cc1	32*	4	4	4	-6	10	33*
CC1(C)CCCN(C(=O)c2coc(=O)c(Br)c2)C1	48*	2	7	11	0	·	21
COc1cc2c(C(F)(F)F)c(-c3ccsc3)oc(=O)c2cc1OC	59*	·	2	7	-10	8	39*
CCOc1cc(C(=O)OCC(=O)Nc2ncc(Cl)c(C)c2Cl)ccc1OCC(=O)N1CCOCC1	55*	8	0	3	2	7	54*
COC(=O)c1cc(COC(=O)c2ccc(OC)c(S(=O)(=O)N3CCCC3)c2)oc1C	41*	-4	2	8	-4	·	23
CC(C)C(NC(=O)c1ccc(C(C)(C)C)cc1)C(=O)NCC1(N(C)C)CCCCC1 (stereo not drawn)	-17	-6	7	8	-3	7	·
CC(C)CNC(=O)c1ccc2c(c1)C(=O)N(Cc1ccco1)C2=O	6	4	3	4	0	2	·
O=C(COC(=O)c1cccnc1Cl)NC1CCCCCC1	73*	0	5	7	4	8	66*
Cc1ccc(NC(=O)Cc2nc(CN(C)CC(=O)Nc3ccc(C)cc3)cs2)cc1	31*	-7	9	5	0	14	16
O=[N+]([O-])c1c(NCCCO)cc(Sc2ccc(Cl)cc2)c2nonc12	-1	-8	2	8	-5	-1	·
Cc1c(Cl)cnc(NC(=O)COC(=O)c2ccc3c(c2)OCO3)c1Cl	50*	19	3	8	-2	8	30*
Brc1ccccc1OCCCCn1cnc2ccccc21	35*	-2	4	2	-8	2	4
CCCCn1nnc(NC(=S)NC(=O)c2cccs2)n1	4	-4	5	4	-1	0	·
O=C(OCCOc1ccccc1F)c1cccc(S(=O)(=O)N2CCOCC2)c1	30*	-3	1	6	-7	12	18
CC(=O)c1c(C)[nH]c(C(=O)OCC(=O)Nc2ccc3c(c2)OCCO3)c1C	35*	-18	4	5	-2	0	20
CC(=O)c1ccc(NC(=O)c2ccc(CNc3c(N4CCCC4)c(=O)c3=O)cc2)cc1	62*	10	7	-5	1	7	65*
Cc1noc(C)c1COc1ccc(C(=O)OCC(=O)NC23CC4CC(CC(C4)C2)C3)cc1	81*	0	2	7	-5	11	80*
O=C(Nc1cccc(-c2nc3ccccc3c(=O)o2)c1)c1ccccc1	-21	-10	-8	-18	3	-13	·
CCN(CC)c1ccc(C(=O)OCC(=O)Nc2ncccn2)cc1	77*	2	6	9	3	24	70*
O=C(COC(=O)C1CC2CCCC(C1)C2=O)Nc1cccc(F)c1 (stereo not drawn)	68*	-6	7	4	1	-4	69*
CCOc1cccc(NC(=O)CSc2sc3c(O)cc(=O)[nH]c3c2C#N)c1	-1	-6	1	9	5	16	·
COc1cc(OC)cc(-c2nc3ccccc3c(=O)o2)c1	55*	-3	1	-1	1	6	68*
O=C(COC(=O)/C=C/c1ccc(S(=O)(=O)N2CCOCC2)cc1)NC1CCCCCCC1	53*	-1	-1	-3	2	7	32*
COc1cc(OC)cc(-c2nc3cc(C)ccc3o2)c1	-8	2	2	8	-8	-1	·
CCOC(=O)/C=C/C(=O)OCC(=O)Nc1ccc(C)cc1	·	-12	·	·	·	2	·
O=C(OCC(=O)N1CCOCC1)c1ccc(Cl)cc1[N+](=O)[O-]	13	-10	1	4	0	0	·
Cc1oc2c(c1C(=O)O)C(=O)c1ccccc1C2=O	4	-8	6	20	-1	0	·
Brc1cc2c(cc1Br)OCCOCCOCCOCCO2	-1	-9	1	8	1	4	·
O=C(CN1C(=O)C(=O)N(C2CCCC2)C1=O)Nc1cc(Cl)ccc1[N+](=O)[O-]	8	8	2	0	-4	1	·
